Assay outcomes as filed in PubChem BioAssay.
Hits are enriched below; roughly 3.8% of the tested compounds scored in any of these assays.
Mdm2-MdmX inh: human Mdm2/MdmX binding inhibition; SaOS-2 split-luciferase Mdm2/MdmX complementation, luminescence; inhibition, % at 8 µM; 330,000 tested, 3% active;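 active means inhibition of at least 50% at 8 µM in the primary screen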
NTR1 ag: agonists of human neurotensin receptor NTR1. NTR1-U2OS beta-arrestin-GFP spot imaging, agonist mode. activation, % at 20 µM. 330,000 tested, 0.17% active;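 active means activation at or above 40% of the spot to cytoplasm intensity ratio, with at least 20 cells analyzed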;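 further: 0% = DMSO without peptide and 100% = 100 nM NTR1 peptide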
Target sequence (P30989 whole entry, looked up): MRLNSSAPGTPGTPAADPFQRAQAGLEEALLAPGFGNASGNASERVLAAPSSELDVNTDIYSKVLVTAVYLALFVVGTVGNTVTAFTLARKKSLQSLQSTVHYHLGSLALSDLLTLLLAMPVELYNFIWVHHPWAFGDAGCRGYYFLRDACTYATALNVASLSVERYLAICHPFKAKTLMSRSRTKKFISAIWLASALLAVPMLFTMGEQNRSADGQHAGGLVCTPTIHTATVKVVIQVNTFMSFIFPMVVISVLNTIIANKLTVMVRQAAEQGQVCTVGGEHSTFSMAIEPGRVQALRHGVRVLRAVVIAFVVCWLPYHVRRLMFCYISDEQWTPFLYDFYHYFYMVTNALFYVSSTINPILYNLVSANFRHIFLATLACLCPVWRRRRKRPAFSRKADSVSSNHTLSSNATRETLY
Beta cell apopt: blocks beta cell apoptosis; INS-1E cytokine-induced death, ATP luminescence, 48 h; percent of positive-control rescue, neutral wells zero; protection from apoptosis, % (no concentration beside the values); 300,000 tested, 0.8% active;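 active means Every replicate reaches about 75%, or at least half do and their mean reaches it too, limit read from the data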;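 further: 0% = cytokine-treated negative control wells and 100% = positive control rescue; higher means more ATP so stronger rescue from cytokine killing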
Jurkat NFkB inh: lowers PMA/ionomycin-induced NF-kB signal in Jurkat cells | PMA/ionomycin-induced NF-kB luciferase reporter, luminescence | AID 435003 | 330,000 tested, 0.53% active | inhibition, % at 4 µM; in the data active means inhibition above about 50%
A1 inh: inhibitors of the anti-apoptotic protein A1, read as caspase activation. 330,000 tested, 0.066% active. MEF A1-2A-BIM cells, Caspase-Glo 3/7 luminescence, 3 h; percent of clofoctol response, vehicle zero. AID 2462. caspase activation, % (test concentration not listed);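 active means over half of replicate activation scores above 10%, or exactly half above 10 with the replicate mean above 10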
697 NFkB inh: lowers PMA/ionomycin-induced NF-kB signal in 697 B cells. 697 B-cell NF-kB luciferase reporter, 16 h. inhibition, % at 4 µM. 330,000 tested, 0.33% active. AID 435022; in the data active means inhibition above about 35%
Mdm2 MdmX conf: confirmation of human Mdm2/MdmX interaction inhibitors; shares compounds with Mdm2-MdmX inh; Mdm2-MdmX binding, luminescent assay; inhibition, % at 8 µM; 10,000 tested, 55% active; AID 489028; in the data active means inhibition above about 40%
FLuc counter: inhibits full-length luciferase, flagging false Mdm2/MdmX hits; inhibition, % at 8 µM; SaOS-2 full-length luciferase counterscreen, luminescence; shares compounds with Mdm2-MdmX inh; 6,200 tested, 77% active;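 active means mean inhibition at 8 µM reaching about 37%, which flags the compound as non-specific, limit read from the data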;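 further: p53-null SaOS-2 cells with luciferase driven by a doxycycline-inducible promoter; compound on cells about two nights before reading with doxycycline added after day one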
* = called active by the depositor; u = inconclusive; x = not tested or not shown.

SMILES	Mdm2-MdmX inh	NTR1 ag	Beta cell apopt	Jurkat NFkB inh	A1 inh	697 NFkB inh	Mdm2 MdmX conf	FLuc counter
CCOC(=O)N1CCN(S(=O)(=O)c2ccc(C(=O)Nc3sc4c(c3C(N)=O)CCN(CC)C4)cc2)CC1	79.4*	0.1	x	-18.5	0.7	-25.0	8.1	x
CCCCN(C1CCS(=O)(=O)C1)S(=O)(=O)c1cc(C)ccc1C (centres undefined)	-1.6	-0.7	-0.9	7.9	-0.2	-4.6	x	x
Oc1c(N=Nc2ccc(F)cc2)ccc2ccccc12	-116.2	1.0	7.5	-141.2	-10.4	-243.1	x	x
Cn1c(Oc2ccc3c(c2)OCO3)nc2c1c(=O)n(Cc1ccccc1)c(=O)n2C	62.2*	3.0	9.3	13.0	-0.4	20.0	21.9	x
CC(C)c1nc(SCC(=O)N2CCCc3ccccc32)c2c(=O)n(C)c(=O)n(C)c2n1	55.2*	30.4	14.4	-8.9	-0.5	-3.4	46.9*	51.4*
O=C(Oc1ccc(F)cc1C(=O)/C=C/c1cccs1)c1cccc([N+](=O)[O-])c1	54.9*	1.0	2.5	35.3	0.7	-40.2	41.6*	48.3*
CCCOc1ccc(C(=O)Nc2ccc(N(C)C)cc2)cc1	-82.0	2.3	3.9	-78.2	-3.6	2.9	x	x
CC(C(=O)c1ccc(-c2ccccc2)cc1)[n+]1ccccc1 (centres undefined)	6.4	-2.2	21.7	19.4	0.7	-5.4	x	x
COc1ccc(C(=O)/C=C/c2cc(OC)c(O)c(OC)c2)c(F)c1	50.9*	0.4	-17.6	-9.7	-0.1	-9.4	30.2	x
O=C(CCc1ccccc1)N/N=C/c1cc(Br)ccc1O	71.4*	8.0	9.4	8.6	-0.3	-7.1	68.7*	26.9
COc1ccc(C(NC(C)=O)c2nccc3cc(OC)c(OC)cc23)cc1OC (centres undefined)	4.5	0.1	x	-11.0	0.1	5.4	x	x
COC(=O)N1C(=O)[C@](Cc2ccccc2)(c2ccccc2)N1C(=O)OC	55.3*	8.1	4.1	5.8	0.7	11.5	24.9	x
N#Cc1c(NCCCO)nc(-c2ccccc2)c2c1CCCC2	16.0	9.1	-2.7	9.5	0.0	0.0	x	x
COc1cc(-c2onc3ccc(Br)cc23)cc(OC)c1OC	50.1*	1.0	11.2	2.6	-0.3	6.8	52.5*	59.6*
O=c1cc(N/N=C/c2ccccc2)[nH]c(=O)[nH]1	69.6*	0.4	63.8	-23.0	0.4	-19.7	20.8	x
O=C(Nc1nnc(-c2ccc(F)cc2)o1)C1CCCN1S(=O)(=O)c1cccs1 (centres undefined)	12.2	0.4	-6.1	1.8	1.4	0.1	x	x
O=C(Nc1ccc(Cl)cc1)Nc1nnc(CSCc2ccccc2Cl)s1	60.7*	3.3	36.4	-1.7	0.1	-5.7	15.4	x
O=C(c1cn(-c2ccccc2)nc1-c1cccs1)N1CCN(c2ccccc2)CC1	58.8*	5.1	4.1	36.9	0.2	-21.6	48.0*	64.0*
O=C(NC(=S)NNC(=O)c1cnccn1)c1ccc(Cl)cc1	69.2*	0.5	3.7	-12.8	-0.6	16.8	39.5	47.7*
CCSc1ncc(/C=N/Nc2ccc([N+](=O)[O-])cc2)n1C	69.2*	1.2	x	-122.8	-1.7	-136.2	-86.6	x
CCN1CCc2c(sc(NC(=O)c3cc4ccccc4cc3OC)c2C(N)=O)C1	100.4*	2.1	21.0	1.6	0.1	-110.7	18.4	x
Cc1ccc2c(c1)-c1nc3ccccc3cc1C2=NC1CCCCC1	x	x	2.0	x	-8.8	x	x	x
COc1ccc(Oc2c(C=O)c3ccccc3n2C)cc1	32.2	2.6	-25.9	14.1	-0.3	10.1	x	x
CN1C(=O)/C(=C/c2coc3ccc(O)cc3c2=O)SC1=S	23.2	0.8	-7.3	-2.6	-5.4	21.3	x	x
COc1ccc(OC)c(/C=C/c2ccc3cccc(O)c3n2)c1	93.1*	8.0	37.7	9.4	0.2	-24.1	38.5	x
SMILES	Mdm2-MdmX inh	NTR1 ag	Beta cell apopt	Jurkat NFkB inh	A1 inh	697 NFkB inh	Mdm2 MdmX conf	FLuc counter
CC(=O)Nc1nonc1-c1nc2ccccc2n1Cc1ccccc1	69.9*	5.9	1.9	13.5	-2.0	-10.7	65.6*	117.7*
Oc1ccc(Nc2nc(-c3ccccc3O)nc3ccccc23)cc1	54.0*	32.9	-1.5	-4.2	0.5	1.3	24.1	x
CCc1nc(N2CCN(C(C)=O)CC2)c2c3c(sc2n1)CC(C(C)(C)C)CC3 (centres undefined)	72.3*	39.9	117.7*	7.3	-1.0	-49.1	25.2	62.6*
CC(C)c1ccc(NC2CCCN(C(=O)c3cccs3)C2)cc1 (centres undefined)	0.5	2.1	0.0	-15.3	0.0	-20.8	x	x
O=C(Cc1csc(Nc2nc(=S)[nH]c3ccccc23)n1)N1CCN(c2cccc(Cl)c2)CC1	35.0	9.5	4.5	7.1	1.3	-1.7	x	x
CCCC(=O)NC(c1ccc(Cl)cc1)c1ccc2cccnc2c1O (centres undefined)	78.1*	0.9	113.0*	46.5	1.0	-24.4	83.5*	57.0*
O=S(=O)(Cc1ccccc1)NCCc1cccc(Cl)c1	8.5	1.5	x	11.3	0.5	9.9	x	x
CCCCCCCCCCC[N+](C)(C)CC/C=C1/c2ccccc2Sc2ccc(Cl)cc21	77.8*	18.9	98.0*	5.1	u	3.1	68.6*	28.6
COc1cc(Br)c(/C=C/c2ccc3cccc(O)c3n2)cc1OC	73.6*	2.1	8.9	-7.6	1.0	2.3	51.6*	47.0*
COC(=O)N1C(=O)[C@@](c2ccccc2)(C2CCCCC2)N1C(=O)OC	66.0*	14.0	-3.1	-7.6	1.3	-19.5	44.6*	49.5*
CN(C)CCCNc1cc(C(C)(C)C)nc2c(-c3ccc(Cl)cc3)cnn12	97.7*	-1.6	20.6	49.5	1.1	2.4	71.7*	50.5*
COc1ccccc1NC(=O)Cn1nnc(-c2ccccc2NS(=O)(=O)c2ccccc2)n1	11.7	0.7	0.1	-3.0	-0.6	-27.3	x	x
CCOc1cccc2sc(=NC(=O)CCS(=O)(=O)c3ccc(F)cc3)n(C)c12	-5.1	8.5	x	2.7	0.5	-11.9	x	x
O=C(Nc1cccc(Cl)c1)c1ccc(=O)[nH]n1	10.4	0.2	x	-5.2	-2.6	-14.5	x	x
CCOc1ccc2nc(Cl)c(/C=C/C(=O)c3ccco3)cc2c1	53.2*	19.7	0.8	5.7	1.3	-12.5	7.0	x
